# Experimental data reported in PubChem BioAssay (EPA / NIEHS).
# Records with an inconclusive call do not appear. Active and inactive are the calls of the source. How the source made its calls: active means hit-call score of the fitted dose curve at least 0.9, where 1 is the maximum; inconclusive means response in the unintended direction; inactive means score below 0.9.
# Target: Estrogen receptor (Homo sapiens) (UniProt P03372)
# Experiment: ATG_ERa_TRANS: Attagene TRANS-FACTORIAL HepG2 Assay for human Estrogen Receptor alpha (ERa) (AID 2282970)
# Conditions: HepG2 Attagene TRANS ERa GAL4 reporter, mRNA
# Protocol: ATG_TRANS is a cell-based, multiplexed-readout assay that uses HepG2, a human liver cell line, with measurements taken at 24 hours after chemical dosing in a 24-well plate.ATG_ERa_TRANS is one of 30 assay component(s) measured or calculated from the ATG_TRANS assay. It is designed to make measurements of mRNA induction, a form of inducible reporter, as detected with fluorescence intensity signals by Reverse transcription polymerase chain reaction (RT-PCR) and Capillary electrophoresis technology.Data from the assay component ATG_ERa_TRANS was analyzed into 1 assay endpoint. This assay endpoint, ATG_ERa_TRANS, was analyzed in the positive analysis fitting direction relative to DMSO as the negative control and baseline of activity. Using a type of inducible reporter, measures of mRNA for gain-of-signal activity can be used to understand the reporter gene at the transcription factor-level as they relate to the gene ESR1. Furthermore, this assay endpoint can be referred to as a primary readout, because this assay has produced multiple assay endpoints where this one serves a reporter gene function. To generalize the intended target to other relatable targets, this assay endpoint is annotated to the nuclear receptor intended target family, where the subfamily is steroidal.
# Human liver HepG2 cells are transiently transfected with multiple reporter transcription units (MRTUs) in 6-well plates using FuGene 6 reagent (Roche; 3 ml FuGene/1 mg DNA). The MRTU constructs are regulated by a cis-regulating element (promoter). […] A major difference between the CIS and TRANS system is that in CIS activities of endogenous TFs are measured, whereas the TRANS assay evaluates changes in activities of exogenous, chimeric NR-Gal4 proteins. […] At the end of 24 hour incubation, total RNA was isolated using TriZol reagent (Invitrogen). The isolated RNA is then reverse-transcribed using oligo(dT) primer and Mo-MLV reverse transcriptase (Invitrogen) with DNAse I (Ambion) treatment for 30 min. The one-tenth of the produced cDNA was amplified by PCR using Taq DNA polymerase (Invitrogen) and two reporter sequence-specific primers. The PCR products were fluorescently labeled by primer extension with 6-arboxyfluorescein (6-FAM) 5'-labeled reporter sequence-specific primer (2 min at 95 C, 20 s at 68 C and 10 min at 72 C) and these products were digested with 5U of HpaI (New England Biolabs) for 2h at 37 C. […] The raw capillary electrophoresis data was processed using Attagraph software (Attagene).
# Sequence of Estrogen receptor (Homo sapiens) (P03372 whole entry, looked up): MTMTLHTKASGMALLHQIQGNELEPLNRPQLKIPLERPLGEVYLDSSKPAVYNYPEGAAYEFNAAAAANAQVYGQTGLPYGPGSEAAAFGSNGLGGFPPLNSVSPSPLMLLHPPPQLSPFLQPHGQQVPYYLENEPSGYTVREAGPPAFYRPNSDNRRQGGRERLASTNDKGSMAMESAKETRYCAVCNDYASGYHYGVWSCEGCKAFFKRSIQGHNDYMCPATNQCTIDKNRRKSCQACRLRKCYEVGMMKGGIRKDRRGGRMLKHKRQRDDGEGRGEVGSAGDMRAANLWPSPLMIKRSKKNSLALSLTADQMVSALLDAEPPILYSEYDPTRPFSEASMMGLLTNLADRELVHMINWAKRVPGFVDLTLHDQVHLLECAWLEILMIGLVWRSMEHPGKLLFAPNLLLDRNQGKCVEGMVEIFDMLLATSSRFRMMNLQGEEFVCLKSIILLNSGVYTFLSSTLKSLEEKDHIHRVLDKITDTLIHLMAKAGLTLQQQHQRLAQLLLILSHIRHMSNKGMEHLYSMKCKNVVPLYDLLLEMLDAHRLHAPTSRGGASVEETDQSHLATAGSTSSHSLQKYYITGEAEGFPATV
Structure (SMILES),outcome,AC50
CN(C)CCC=C1c2ccccc2CCc2ccccc21,inactive,–
C=CCCCCCCCCC(=O)OCC,inactive,–
CCC=C(C)C=O,–,15.3 µM (active)
CCCCOCCOC(=O)c1ccccc1C(=O)OCCOCCCC,inactive,–
COc1ccc2[nH]cc(CCNC(C)=O)c2c1,inactive,–
c1ccc(Cc2ccccc2)cc1,inactive,–
N=C1N=C(N)c2ccccc21,–,100 µM (active)
C=CC(C)(CCC=C(C)C)OC(=O)CC (stereo not given),inactive,–
Cc1cccc(O)c1,inactive,–
CC(C)(C)C1CCC(O)CC1 (stereo not given),–,29.2 µM (active)
CCCCOCCOCCO,inactive,–
CC(=O)c1ccc(O)cc1,inactive,–
Cc1cc(O)c(C)c(C)c1O,–,21.2 µM (active)
CC(=O)Nc1cc(S(=O)(=O)O)cc2cc(S(=O)(=O)O)c(N=Nc3ccccc3)c(O)c12,inactive,–
CC(C)C(=O)c1ccccc1,–,0.604 µM (active)
CCC(=O)OC(C)(C)C1CC=C(C)CC1 (stereo not given),–,78.3 µM (active)
Cc1ccccc1S,inactive,–
CC(C)(C)c1ccc(S)cc1,inactive,–
CC(C)=CC(=O)O,–,49.1 µM (active)
[O-]/[N+](=N\O)c1ccccc1,–,42.3 µM (active)

Structure (SMILES),outcome,AC50
CC(C)N(c1ccccc1)C(C)C,inactive,–
Brc1cc(Br)cc(Br)c1,inactive,–
CC1=CC(C)C(C=O)C(C)C1 (stereo not given) (tested in a mixture with another compound),inactive,–
CC1=CCC(=C(C)C)CC1,–,33.3 µM (active)
CCCCCC1C(=O)CCC1CC(=O)OC (stereo not given),inactive,–
COc1ccc(N)c(C)c1,–,56.5 µM (active)
CC(CCO)CC(C)(C)C (stereo not given),inactive,–
CC(=O)CCC=C(C)CCC=C(C)C,inactive,–
CCCCCCCCOS(=O)(=O)O,–,100 µM (active)
CC1(C)CC(N)CC(C)(CN)C1 (stereo not given),inactive,–
C1COCO1,inactive,–
CC(=O)c1ccc(C)cc1,inactive,–
NC(=O)NC(N)=O,inactive,–
C/C=C(\C)C(=O)OC/C=C(\C)CCC=C(C)C,inactive,–
NCCN1CCNCC1,inactive,–
NC(=O)c1cccnc1,inactive,–
c1coc(CNc2ncnc3nc[nH]c23)c1,inactive,–
O=C(OCc1ccccc1)c1ccccc1O,–,43 µM (active)
c1ccc2c(c1)-c1ccc3ccc4cccc5cc-2c1c3c45,–,0.422 µM (active)
CC(C)COC(=O)c1ccccc1O,inactive,–
